SRC1 inh – inhibitors of human steroid receptor coactivator 1 (SRC1) | Q15788 | HEK293 GAL4-SRC1 luciferase reporter, luminescence | inhibition, % at 3.6 µM | actives 0.12% (n = 360,000) | AID 588354;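 active = inhibition above the campaign mean plus 3 SD, with each screening campaign given its own cutoff, cut at about 60% in these data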;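 also: 0% = DMSO treated cells and 100% = gossypol at 36 µM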
SRC3 inh – inhibitors of human steroid receptor coactivator 3 (SRC3). actives 0.17% (n = 360,000). inhibition, % at 3.6 µM. HEK293 GAL4-SRC3 luciferase reporter, luminescence. AID 588352;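 active = inhibition above a per-campaign cutoff, the mean of all compounds plus 3 SD, cut at about 60% in these data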;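 also: 0% = DMSO-treated cells and 100% = gossypol-treated cells at 36 µM; higher means less SRC3-driven luciferase light from the GAL4 reporter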
LRH-1 inv ag – NR5A2 inverse agonism in reporter assay | HEK293T StAR-luciferase reporter, LRH-1 transfected, 24 h | inhibition, % at 3.6 µM | actives 0.13% (n = 360,000) | AID 602396;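 active = inhibition above the mean inhibition of all tested compounds plus 3 SD, cut at about 73% in these data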;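 also: 0% = DMSO wells and 100% = reporter-only cells lacking LRH-1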
Target sequence (O00482 whole entry, looked up): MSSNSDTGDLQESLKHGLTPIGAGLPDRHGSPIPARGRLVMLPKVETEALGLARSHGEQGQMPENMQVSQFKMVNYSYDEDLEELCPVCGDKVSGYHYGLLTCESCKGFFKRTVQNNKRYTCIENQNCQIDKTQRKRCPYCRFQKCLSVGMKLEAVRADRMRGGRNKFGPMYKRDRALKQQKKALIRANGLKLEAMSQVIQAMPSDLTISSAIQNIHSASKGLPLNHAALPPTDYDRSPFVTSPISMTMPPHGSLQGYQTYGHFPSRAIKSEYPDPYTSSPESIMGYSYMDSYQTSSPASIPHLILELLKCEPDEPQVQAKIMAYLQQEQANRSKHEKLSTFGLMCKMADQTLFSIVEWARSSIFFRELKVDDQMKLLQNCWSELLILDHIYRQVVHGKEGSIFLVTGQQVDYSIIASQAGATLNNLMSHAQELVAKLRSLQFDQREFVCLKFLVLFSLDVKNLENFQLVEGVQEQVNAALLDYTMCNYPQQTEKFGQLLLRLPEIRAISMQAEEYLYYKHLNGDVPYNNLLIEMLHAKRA
SRC2 inh – human SRC2 (NCOA2) inhibition; HEK293 GAL4-SRC2 luciferase reporter, luminescence; inhibition, % at 9 µM; actives 0.17% (n = 370,000); Q15596; AID 651957;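 active = inhibition above the mean inhibition of all tested compounds plus 3 SD, set per campaign, cut at about 52% in these data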;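 also: 0% = DMSO treated cells and 100% = cells given Gossypol at 36 µM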
LGR2 inh – inhibitors of bursicon-induced Drosophila LGR2 receptor cAMP signaling; HEK293 LGR2, CRE-luciferase, bursicon-stimulated, 4 h; actives 0.35% (n = 380,000); inhibition, % at 9.99 µM;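 active = drop in luminescence signal, shown as inhibition above about 50% in the replicate tests, limit read from the data, passing the limit was not always enough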;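 also: agonist challenge used bursicon conditioned medium at about half maximal strength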
Numbers without * were called inactive; . = no result given. Most compounds without a hit are left out; they make up all but 0.45% or so of the library.

SMILES | SRC1 inh | SRC3 inh | LRH-1 inv ag | SRC2 inh | LGR2 inh
C[C@H](CO)N1C[C@H](C)[C@@H](CN(C)S(=O)(=O)c2ccc(Cl)cc2)Oc2ccc(NC(=O)Nc3ccc(C(F)(F)F)cc3)cc2CC1=O | . | . | . | . | 4.8
CC(C)(C)C(=O)/C(=C/c1ccncc1)n1cncn1 | 54.0 | 62.7* | 52.4 | 71.9* | 78.8*
Cc1ccc(NC(=O)N2CCc3ccccc32)cc1 | -83.8 | -81.0 | -123.2 | -32.0 | .
COc1ccc(-c2nc(-c3cccc(C)c3)no2)cc1OC | -65.1 | -90.3 | -34.5 | . | .
S=c1sc2c(Cl)ncnc2n1-c1ccccc1 | 6.5 | 11.9 | -2.0 | 2.6 | 104.0*
CN(c1ccccc1)S(=O)(=O)c1ccc(NC(=O)c2ccccc2)cc1 | -2.1 | 12.7 | 8.8 | 22.7 | -9.7
C[C@@H]1CN([C@H](C)CO)C(=O)c2cc(NS(=O)(=O)c3cccs3)ccc2O[C@@H](C)CCCCO[C@@H]1CN(C)C(=O)CCCN(C)C | . | . | . | . | -5.9
CCc1c(C)nc2ccc(Br)cc2c1SCCC#N | 64.6* | 64.3* | -4.2 | 51.1 | 30.6
O=C(COC(=O)c1ccccc1C(=O)c1ccc(Cl)c([N+](=O)[O-])c1)NC1CC1 | -42.9 | -39.5 | -11.2 | -98.7 | 105.3*
O=C(C[C@H]1C=C[C@H](NS(=O)(=O)c2ccc(F)cc2)[C@@H](CO)O1)NCc1ccccc1F | . | . | . | . | -3.3
CCc1ccc(/C=C/C(=O)c2c(C)cc(C)[nH]c2=O)cc1 | 21.0 | 35.0 | 15.3 | 44.6 | .
Cc1ccc(/C=C2\SC(=S)N(CCCC(=O)Nc3ccccc3C(=O)O)C2=O)cc1 | 22.7 | 18.4 | 5.4 | 65.9* | 15.9
N#CC(c1cccc(Cl)c1)c1ccc2c(C(F)(F)F)cc(C(F)(F)F)nc2n1 (stereo unspecified) | 22.1 | 41.4 | 99.0* | 28.1 | .
O=c1cc(-c2ccc(O)c(O)c2)oc2ccc3ccccc3c12 | -27.2 | -22.3 | -92.1 | -21.9 | -28.6
C[C@H](CO)N1C[C@H](C)[C@@H](CN(C)Cc2ccncc2)Oc2cc(-c3ccccc3F)ccc2S1(=O)=O | . | . | . | . | -9.6
CN(C(=O)COc1ccccc1C(=O)NCCOc1ccccc1)c1ccccc1 | 51.1 | 76.8* | 49.8 | 45.9 | 87.7*
Cc1ccccc1Oc1cc(-n2ncc(Cl)c(Cl)c2=O)ncn1 | -284.2 | 10.7 | -7.9 | -13.5 | 101.4*
CC(C)c1ccc(-n2c(-c3ccccc3)c[n+]3c2CCc2ccccc2-3)cc1 | 49.6 | 77.0* | 81.3* | 40.4 | 53.5*
CC1CN(S(=O)(=O)c2cccc(C(=O)NCCCn3ccnc3)c2)CC(C)O1 (stereo unspecified) | -7.7 | 7.4 | -2.4 | -4.2 | .
CCN(CC)CCC(=O)N1C/C(=C/c2ccccc2)C(=O)/C(=C\c2ccccc2)C1 | -85.4 | -8.2 | 69.9 | 36.9 | 92.2*
COCC(=O)N1[C@H](CO)[C@@H](c2ccccc2)C12CN(C(=O)NC1CCCCC1)C2 | . | . | . | . | -9.9
CNC(=O)CCc1nc(-c2ccc(C(C)(C)C)cc2)no1 | -77.8 | -69.5 | -89.4 | 1.9 | -53.3
C=C1C(=O)O[C@@H]2C[C@@H](C)[C@@H]3C=CC(=O)[C@@]3(C)[C@@H](OC(C)=O)[C@H]12 | . | . | . | 82.9* | 102.7*
COc1ccc2c3c([nH]c2c1)[C@H](CO)N(C)CC31CN(C(=O)c2ccccn2)C1 | . | . | . | . | -10.8
O=C(C[C@H]1CC[C@H]2[C@@H](COC[C@H](O)CN2Cc2ccc(Oc3ccccc3)cc2)O1)N1CCCCC1 | . | . | . | . | 0.2
SMILES | SRC1 inh | SRC3 inh | LRH-1 inv ag | SRC2 inh | LGR2 inh
Cc1ccc(-c2cc(=O)c3cc(F)ccc3[nH]2)cc1 | -24.4 | -27.9 | -11.5 | -25.7 | -53.9
NCC[C@H]1CC[C@H](NS(=O)(=O)Cc2ccccc2)[C@@H](CO)O1 | . | . | . | . | 88.9*
CN(C)CC(=O)N1CC2(C1)[C@H](c1ccccc1)[C@H](CO)N2C(=O)C1CCC1 | . | . | . | . | 1.1
COc1cc(C=O)ccc1OCCCOc1ccccc1C(=O)O | -39.4 | -61.5 | -90.1 | 60.0* | .
CNC[C@H]1Oc2ncc(-c3ccc(OC)cc3)cc2C(=O)N([C@@H](C)CO)C[C@@H]1C | . | . | . | . | -30.2
Cc1cc(C)c(O)c(C(=O)CC2CC(=O)NC(=O)C2)c1 | . | . | . | 30.6 | 64.6*
COc1ccc(NC(=O)N2CC3(C2)CN(C(=O)c2cccnc2)[C@H](CO)c2[nH]c4cc(OC)ccc4c23)cc1 | . | . | . | . | 7.7
O=c1c2ccccc2oc2ccc(C#CC3(O)CCCCC3)cc12 | 33.8 | 26.0 | 17.5 | -16.0 | 74.9*
